# Reference: paper PMC5540273 (PLoS ONE, 2017)
# Read-outs that look alike come from different tables or passages of the source.
# Columns and labels:
# MAP3K15 = conditions: concentration: 1 μM,replicates: in singlicate; n = 1
# MAP3K1 = conditions: concentration: 1 μM,replicates: in singlicate; n = 1
# MAP3K2 = conditions: concentration: 1 μM,replicates: in singlicate; n = 1
# MAP3K3 = conditions: concentration: 1 μM,replicates: in singlicate; n = 1
# MAP3K4 = conditions: concentration: 1 μM,replicates: in singlicate; n = 1
# MAP4K2 = conditions: concentration: 1 μM,replicates: in singlicate; n = 1
# MAP4K3 = conditions: concentration: 1 μM,replicates: in singlicate; n = 1
# MAP4K4 = conditions: concentration: 1 μM,replicates: in singlicate; n = 1
# MAP4K5 = conditions: concentration: 1 μM,replicates: in singlicate; n = 1
# MAPKAPK5 = conditions: concentration: 1 μM,replicates: in singlicate; n = 1
# MARK1 = conditions: concentration: 1 μM,replicates: in singlicate; n = 1
# MARK2 = conditions: concentration: 1 μM,replicates: in singlicate; n = 1
# MARK3 = conditions: concentration: 1 μM,replicates: in singlicate; n = 1
# MARK4 = conditions: concentration: 1 μM,replicates: in singlicate; n = 1
# MAST1 = conditions: concentration: 1 μM,replicates: in singlicate; n = 1
# MEK1 = tested on: T1, MEK1; conditions: concentration: 1 μM,replicates: in singlicate; n = 1
# T1 construct: gene MAP2K1
# MEK2 = tested on: T2, MEK2; conditions: concentration: 1 μM,replicates: in singlicate; n = 1
# T2 construct: gene MAP2K2
# MEK4 = tested on: T3, MEK4; conditions: concentration: 1 μM,replicates: in singlicate; n = 1
# T3 construct: gene MAP2K4
# MAPKAPK2 = conditions: n = 1
# MEK3 = tested on: T4, MEK3; conditions: concentration: 1 μM,replicates: in singlicate; n = 1
# T4 construct: gene MAP2K3
# [1] = concentration: 1 μM,replicates: in singlicate
# 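Note: KINOMEscan kinase panel screen.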
structure (smiles),measurement,setting,value
O=C1NCCc2[nH]c(-c3ccncc3)cc21,%Inh,MAP3K15,85%
same,%Inh,MAP3K1,5%
same,%Inh,MAP3K2,0%
same,%Inh,MAP3K3,23%
same,%Inh,MAP3K4,3%
same,%Inh,MAP4K2,52%
same,%Inh,MAP4K3,15%
same,%Inh,MAP4K4,25%
same,%Inh,MAP4K5,6%
same,%Inh,MAPKAPK5,46%
same,%Inh,MARK1,22%
same,%Inh,MARK2,12%
same,%Inh,MARK3,25%
same,%Inh,MARK4,11%
same,%Inh,MAST1,59%
same,%Inh,MEK1,8%
same,%Inh,MEK2,26%
same,%Inh,MEK4,0%
Cn1ccc2ncnc(Oc3ccc(NC(=O)Nc4cccc(C(F)(F)F)c4)c(F)c3)c21,%Inh,MAP3K15,0%
same,%Inh,MAP3K1,0%
same,%Inh,MAP3K2,0%
same,%Inh,MAP3K3,18%
same,%Inh,MAP3K4,13%
same,%Inh,MAP4K2,0%
same,%Inh,MAP4K3,20%
same,%Inh,MAP4K4,17%
same,%Inh,MAP4K5,40%
same,%Inh,MAPKAPK2; [1],22%
same,%Inh,MAPKAPK5,0%
same,%Inh,MARK1,13%
same,%Inh,MARK2,9%
same,%Inh,MARK3,8%
same,%Inh,MARK4,0%
same,%Inh,MAST1,0%
same,%Inh,MEK1,0%
same,%Inh,MEK2,29%
same,%Inh,MEK3,3%
same,%Inh,MEK4,0%
C[C@@H]1CNc2c(sc3ccc4nc(-c5ccc(O)cc5)ccc4c23)C(=O)N1,%Inh,MAP3K15,61%
same,%Inh,MAP3K1,0%
same,%Inh,MAP3K2,12%
same,%Inh,MAP3K3,11%
same,%Inh,MAP3K4,16%
same,%Inh,MAP4K2,85%
same,%Inh,MAP4K3,31%
same,%Inh,MAP4K4,26%
same,%Inh,MAP4K5,13%
same,%Inh,MAPKAPK2; [1],99%
same,%Inh,MAPKAPK5,99.9%
same,%Inh,MARK1,26%
same,%Inh,MARK2,7%
same,%Inh,MARK3,17%
same,%Inh,MARK4,17%
same,%Inh,MAST1,48%
same,%Inh,MEK1,1%
same,%Inh,MEK2,23%
same,%Inh,MEK3,51%
same,%Inh,MEK4,0%
Cc1ccc(Nc2ccnc(Nc3ccc4c(c3)CS(=O)(=O)C4)n2)cc1O.Cl [GW579362],%Inh,MAP3K15,0%
same,%Inh,MAP3K1,27%
same,%Inh,MAP3K2,88%
same,%Inh,MAP3K3,73%
same,%Inh,MAP3K4,29%
same,%Inh,MAP4K2,22%
same,%Inh,MAP4K3,0%
same,%Inh,MAP4K4,52%
same,%Inh,MAP4K5,33%
same,%Inh,MAPKAPK2; [1],0%
same,%Inh,MAPKAPK5,0%
same,%Inh,MARK1,0%
same,%Inh,MARK2,17%
same,%Inh,MARK3,0%
same,%Inh,MARK4,5%
same,%Inh,MAST1,0%
same,%Inh,MEK1,84%
same,%Inh,MEK2,62%
same,%Inh,MEK3,92%
same,%Inh,MEK4,90.9%
C[C@@H]1CNc2c(sc3ccc4nc(-c5ccncc5)ccc4c23)C(=O)N1,%Inh,MAP3K15,52%
same,%Inh,MAP3K1,0%
same,%Inh,MAP3K2,0%
same,%Inh,MAP3K3,5%
same,%Inh,MAP3K4,0%
same,%Inh,MAP4K2,70%
same,%Inh,MAP4K3,1%
same,%Inh,MAP4K4,0%
same,%Inh,MAP4K5,0%
same,%Inh,MAPKAPK2; 1 µM,97.1%
same,%Inh,MAPKAPK5,100%
same,%Inh,MARK1,0%
same,%Inh,MARK2,0%
same,%Inh,MARK3,0%
same,%Inh,MARK4,0%
same,%Inh,MAST1,12%
same,%Inh,MEK1,0%
same,%Inh,MEK2,0%
same,%Inh,MEK3,13%
same,%Inh,MEK4,0%
Cc1cccc(-c2nc(Nc3ccncc3)c3sccc3n2)n1 [GW869641],%Inh,MAP3K15,30%
same,%Inh,MAP3K1,37%
same,%Inh,MAP3K2,44%
same,%Inh,MAP3K3,28%
same,%Inh,MAP3K4,0%
same,%Inh,MAP4K2,50%
same,%Inh,MAP4K3,5%
same,%Inh,MAP4K4,37%
same,%Inh,MAP4K5,11%
same,%Inh,MAPKAPK2; [1],0%
same,%Inh,MAPKAPK5,9%
same,%Inh,MARK1,23%
same,%Inh,MARK2,34%
same,%Inh,MARK3,20%
same,%Inh,MARK4,30%
same,%Inh,MAST1,23%
same,%Inh,MEK1,25%
same,%Inh,MEK2,20%
same,%Inh,MEK3,32%
same,%Inh,MEK4,35%
CCn1c(-c2nonc2N)nc2cncc(CNC3CCNCC3)c21.Cl [SB-747651],%Inh,MAP3K15,3%
same,%Inh,MAP3K1,6%
same,%Inh,MAP3K2,13%
same,%Inh,MAP3K3,0%
same,%Inh,MAP3K4,14%
same,%Inh,MAP4K2,0%
same,%Inh,MAP4K3,0%
same,%Inh,MAP4K4,0%
same,%Inh,MAP4K5,0%
same,%Inh,MAPKAPK2; [1],19%
same,%Inh,MAPKAPK5,0%
same,%Inh,MARK1,0%
same,%Inh,MARK2,0%
same,%Inh,MARK3,2%
same,%Inh,MARK4,0%
same,%Inh,MAST1,21%
same,%Inh,MEK1,0%
same,%Inh,MEK2,1%
same,%Inh,MEK3,16%
same,%Inh,MEK4,40%
CCN1CCN(CCCC(=O)Nc2n[nH]c3nc(-c4ccc(O)cc4)c(Br)cc23)CC1 [SB-731579],%Inh,MAP3K15,0%
same,%Inh,MAP3K1,0%
same,%Inh,MAP3K2,0%
same,%Inh,MAP3K3,0%
same,%Inh,MAP3K4,0%
same,%Inh,MAP4K2,0%
same,%Inh,MAP4K3,0%
same,%Inh,MAP4K4,7%
same,%Inh,MAP4K5,5%
same,%Inh,MAPKAPK2; [1],17%
same,%Inh,MAPKAPK5,0%
same,%Inh,MARK1,35%
same,%Inh,MARK2,20%
same,%Inh,MARK3,0%
same,%Inh,MARK4,14%
same,%Inh,MAST1,65%
same,%Inh,MEK1,0%
same,%Inh,MEK2,0%
same,%Inh,MEK3,15%
same,%Inh,MEK4,0%
COc1cccc(CNC(=O)NC2CCN(c3ccnc(Nc4cc(OC)c(OC)c(OC)c4)n3)C2)c1 (centres unmarked) [GSK1379765],%Inh,MAP3K15,0%
same,%Inh,MAP3K1,10%
same,%Inh,MAP3K2,0%
same,%Inh,MAP3K3,0%
same,%Inh,MAP3K4,0%
same,%Inh,MAP4K2,0%
same,%Inh,MAP4K3,1%
same,%Inh,MAP4K4,1%
same,%Inh,MAP4K5,3%
same,%Inh,MAPKAPK2; [1],46%
same,%Inh,MAPKAPK5,0%
same,%Inh,MARK1,0%
same,%Inh,MARK2,0%
same,%Inh,MARK3,0%
same,%Inh,MARK4,1%
same,%Inh,MAST1,0%
same,%Inh,MEK1,17%
same,%Inh,MEK2,5%
same,%Inh,MEK3,15%
same,%Inh,MEK4,25%
CC(=O)c1c(-c2ccncc2)[nH]c(-c2ccncc2)c1C [GW493036],%Inh,MAP3K15,0%
same,%Inh,MAP3K1,5%
same,%Inh,MAP3K2,0%
same,%Inh,MAP3K3,0%
same,%Inh,MAP3K4,9%
same,%Inh,MAP4K2,0%
same,%Inh,MAP4K3,0%
same,%Inh,MAP4K4,16%
same,%Inh,MAP4K5,0%
same,%Inh,MAPKAPK2; [1],23%
same,%Inh,MAPKAPK5,0%
same,%Inh,MARK1,0%
same,%Inh,MARK2,0%
same,%Inh,MARK3,10%
same,%Inh,MARK4,0%
same,%Inh,MAST1,36%
same,%Inh,MEK1,0%
same,%Inh,MEK2,0%
same,%Inh,MEK3,0%
same,%Inh,MEK4,40%
Cc1ccc(C(=O)Nc2ccc(Oc3ccc4nc(NC(=O)C5CC5)cn4c3)c(F)c2)c(=O)n1-c1ccccc1,%Inh,MAP3K15,0%
same,%Inh,MAP3K1,0%
same,%Inh,MAP3K2,0%
same,%Inh,MAP3K3,5%
same,%Inh,MAP3K4,12%
same,%Inh,MAP4K2,0%
same,%Inh,MAP4K3,16%
same,%Inh,MAP4K4,0%
same,%Inh,MAP4K5,0%
same,%Inh,MAPKAPK2; [1],0%
same,%Inh,MAPKAPK5,0%
same,%Inh,MARK1,0%
same,%Inh,MARK2,0%
same,%Inh,MARK3,32%
same,%Inh,MARK4,15%
same,%Inh,MAST1,31%
same,%Inh,MEK1,0%
same,%Inh,MEK2,29%
same,%Inh,MEK3,0%
same,%Inh,MEK4,0%
Nc1nccc(-c2ccc3c(N)n[nH]c3c2)n1 [GSK1034945],%Inh,MAP3K15,0%
same,%Inh,MAP3K1,20%
same,%Inh,MAP3K2,10%
same,%Inh,MAP3K3,0%
same,%Inh,MAP3K4,5%
same,%Inh,MAP4K2,67%
same,%Inh,MAP4K3,4%
same,%Inh,MAP4K4,6%
same,%Inh,MAP4K5,0%
same,%Inh,MAPKAPK2; [1],79%
same,%Inh,MAPKAPK5,0%
same,%Inh,MARK1,0%
same,%Inh,MARK2,0%
same,%Inh,MARK3,0%
same,%Inh,MARK4,7%
same,%Inh,MAST1,0%
same,%Inh,MEK1,0%
same,%Inh,MEK2,0%
same,%Inh,MEK3,0%
same,%Inh,MEK4,8%
N#Cc1cccc(C(=O)NC2CCN(c3ccnc(Nc4ccc(F)cc4)n3)C2)c1 (centres unmarked) [GSK1379708],%Inh,MAP3K15,0%
same,%Inh,MAP3K1,1%
same,%Inh,MAP3K2,11%
same,%Inh,MAP3K3,0%
same,%Inh,MAP3K4,33%
same,%Inh,MAP4K2,0%
same,%Inh,MAP4K3,0%
same,%Inh,MAP4K4,7%
same,%Inh,MAP4K5,1%
same,%Inh,MAPKAPK2; [1],14%
same,%Inh,MAPKAPK5,0%
same,%Inh,MARK1,0%
same,%Inh,MARK2,0%
same,%Inh,MARK3,0%
same,%Inh,MARK4,16%
same,%Inh,MAST1,0%
same,%Inh,MEK1,0%
same,%Inh,MEK2,0%
same,%Inh,MEK3,0%
same,%Inh,MEK4,17%
COc1cccc(OC)c1C(=O)Nc1cccc(-c2nn3ccccc3c2-c2ccnc(Nc3cccc(F)c3)n2)c1 [GSK361065],%Inh,MAP3K15,0%
same,%Inh,MAP3K1,0%
same,%Inh,MAP3K2,7%
same,%Inh,MAP3K3,43%
same,%Inh,MAP3K4,14%
same,%Inh,MAP4K2,5%
same,%Inh,MAP4K3,0%
same,%Inh,MAP4K4,21%
same,%Inh,MAP4K5,67%
same,%Inh,MAPKAPK2; [1],11%
same,%Inh,MAPKAPK5,8%
same,%Inh,MARK1,17%
same,%Inh,MARK2,8%
same,%Inh,MARK3,7%
same,%Inh,MARK4,14%
same,%Inh,MAST1,9%
same,%Inh,MEK1,28%
same,%Inh,MEK2,41%
same,%Inh,MEK3,30%
same,%Inh,MEK4,0%
